# From PubChem BioAssay
# Values without a mark were called inactive. Entries that show only a call come without a potency. For part of these data: Potency and affinity values are given separately. The source made the active and inactive calls. Unless noted, no rule for the calls is given here.
# Legend:
# [1] = antimalarial activity against Dd2 strain (AID 2302;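 active = growth inhibition above 50% at the single 2 µM test dose, taken to imply half-maximal potency below 2 µM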); details: P. falciparum Dd2 in RBCs, LDH growth readout, 72 h; at 2 µM; active compounds read high
# [2] = human hepatoma cell viability loss – ATP luminescence, cytotoxicity control for P. falciparum antimalarial project, primary screen (AID 2303;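 active = inhibition above 50%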); details: HepG2 viability, 24-48 h, at 10 µM, active compounds read high
# [3] = target: L-lactate dehydrogenase (Plasmodium falciparum (isolate CDC / Honduras)) (UniProt Q27743); assay: PfLDH activity inhibition – cell lysate, 3D7 strain, counter-screen for P. falciparum growth inhibition project (AID 2304); details: P. falciparum 3D7 crude extract, LDH APAD/NBT absorbance; at 2 µM; active compounds read high
# L-lactate dehydrogenase (Plasmodium falciparum (isolate CDC / Honduras)), sequence (Q27743 whole entry, looked up): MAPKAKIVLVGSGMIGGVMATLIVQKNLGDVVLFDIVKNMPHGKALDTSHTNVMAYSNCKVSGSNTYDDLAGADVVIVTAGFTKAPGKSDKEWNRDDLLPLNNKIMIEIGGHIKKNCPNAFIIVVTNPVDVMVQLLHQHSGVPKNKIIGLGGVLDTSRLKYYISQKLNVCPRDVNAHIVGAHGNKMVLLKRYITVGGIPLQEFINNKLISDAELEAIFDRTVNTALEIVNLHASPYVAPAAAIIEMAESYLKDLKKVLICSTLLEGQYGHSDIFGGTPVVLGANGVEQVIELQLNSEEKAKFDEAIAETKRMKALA
# [4] = inhibition of 3D7 malaria parasite growth – strain 3D7 (AID 2306); details: P. falciparum 3D7 erythrocytic growth, LDH absorbance, 72 h; at 2 µM; active compounds read high
# [5] = target: Calcium-dependent protein kinase 1 (Plasmodium falciparum (isolate 3D7)) (UniProt P62344); assay: PfCDPK1 kinase inhibitors, biochemical, TCAMS library (AID 1159585; cut-off not given, nearly all actives have IC50 up to about 0.98 µM;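 also: inhibitors leave more ATP so luminescence rises with inhibition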); details: recombinant PfCDPK1, Kinase-Glo ATP depletion luminescence
# Calcium-dependent protein kinase 1 (Plasmodium falciparum (isolate 3D7)), sequence (P62344 whole entry, looked up): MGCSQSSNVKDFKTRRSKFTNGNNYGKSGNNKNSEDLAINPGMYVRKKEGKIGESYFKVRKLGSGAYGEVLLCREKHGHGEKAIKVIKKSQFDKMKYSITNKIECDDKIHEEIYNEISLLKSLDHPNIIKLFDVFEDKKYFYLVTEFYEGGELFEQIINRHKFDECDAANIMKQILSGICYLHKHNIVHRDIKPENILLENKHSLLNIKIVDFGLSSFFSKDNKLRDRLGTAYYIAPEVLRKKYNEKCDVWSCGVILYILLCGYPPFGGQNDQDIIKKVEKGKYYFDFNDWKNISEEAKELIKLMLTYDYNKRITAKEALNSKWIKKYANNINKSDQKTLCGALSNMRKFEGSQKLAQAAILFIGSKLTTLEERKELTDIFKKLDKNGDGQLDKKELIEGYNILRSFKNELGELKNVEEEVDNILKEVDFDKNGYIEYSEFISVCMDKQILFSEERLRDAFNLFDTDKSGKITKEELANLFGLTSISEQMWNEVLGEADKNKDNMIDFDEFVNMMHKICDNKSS
# [6] = target: Plasmodium falciparum protein kinase 6 (PK6, PF3D7_1337100) (UniProt Q8IDW1); assay: PfPK6 kinase inhibitors, biochemical, TCAMS library (AID 1159586); details: recombinant PfPK6, Kinase-Glo ATP depletion luminescence
# Plasmodium falciparum protein kinase 6 (PK6, PF3D7_1337100), sequence (Q8IDW1 1-305): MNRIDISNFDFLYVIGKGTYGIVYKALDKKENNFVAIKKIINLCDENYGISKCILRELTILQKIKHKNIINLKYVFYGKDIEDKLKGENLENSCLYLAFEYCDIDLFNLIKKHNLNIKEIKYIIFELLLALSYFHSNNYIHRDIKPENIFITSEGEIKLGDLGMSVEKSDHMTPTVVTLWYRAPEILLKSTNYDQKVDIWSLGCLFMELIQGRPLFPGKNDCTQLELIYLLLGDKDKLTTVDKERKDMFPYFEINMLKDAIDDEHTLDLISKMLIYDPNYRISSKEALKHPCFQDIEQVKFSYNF
# [7] = target: Protein kinase 7 (PK7), Plasmodium falciparum 3D7 (PF3D7_0213400) (UniProt Q7YTF7); assay: inhibition of Plasmodium PK7 catalytic activity – biochemical, TCAMS antimalarial set, Kinase-Glo luminescence (AID 1159587); details: recombinant PfPK7, Kinase-Glo ATP depletion luminescence
# Protein kinase 7 (PK7), Plasmodium falciparum 3D7 (PF3D7_0213400), sequence (Q7YTF7 1-343): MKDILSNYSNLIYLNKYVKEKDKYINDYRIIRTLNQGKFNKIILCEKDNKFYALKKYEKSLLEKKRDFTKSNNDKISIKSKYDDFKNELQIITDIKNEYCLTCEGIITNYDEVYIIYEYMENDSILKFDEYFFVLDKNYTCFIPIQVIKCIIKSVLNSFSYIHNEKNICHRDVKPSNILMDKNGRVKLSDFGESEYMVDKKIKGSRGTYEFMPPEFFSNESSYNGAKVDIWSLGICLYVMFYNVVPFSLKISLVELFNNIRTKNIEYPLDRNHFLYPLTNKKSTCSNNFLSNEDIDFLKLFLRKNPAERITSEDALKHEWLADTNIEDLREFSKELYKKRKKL
# [8] = target: Calcium-dependent protein kinase 4 (Plasmodium falciparum (isolate 3D7)) (UniProt Q8IBS5); assay: PfCDPK4 kinase inhibitors, biochemical, TCAMS library (AID 1159588; cut-off not given, nearly all actives have IC50 up to about 0.91 µM); details: recombinant PfCDPK4, Kinase-Glo ATP depletion luminescence
# Calcium-dependent protein kinase 4 (Plasmodium falciparum (isolate 3D7)), sequence (Q8IBS5 whole entry, looked up): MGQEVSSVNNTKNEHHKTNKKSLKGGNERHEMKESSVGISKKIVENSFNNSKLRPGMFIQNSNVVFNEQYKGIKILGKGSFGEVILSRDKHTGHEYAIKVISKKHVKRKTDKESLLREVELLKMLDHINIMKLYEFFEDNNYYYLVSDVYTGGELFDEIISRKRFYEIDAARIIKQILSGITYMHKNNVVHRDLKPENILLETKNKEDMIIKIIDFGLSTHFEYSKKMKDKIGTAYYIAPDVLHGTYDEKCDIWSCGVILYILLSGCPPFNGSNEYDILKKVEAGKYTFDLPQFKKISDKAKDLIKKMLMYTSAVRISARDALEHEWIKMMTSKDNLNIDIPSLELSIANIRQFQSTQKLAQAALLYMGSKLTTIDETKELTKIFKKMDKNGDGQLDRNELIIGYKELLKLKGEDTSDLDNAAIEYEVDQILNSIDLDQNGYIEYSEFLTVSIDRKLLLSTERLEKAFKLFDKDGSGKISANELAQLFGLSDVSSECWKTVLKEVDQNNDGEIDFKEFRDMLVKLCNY
Compound,growth inhibition [1],inhibition [2],inhibition [3] [%],growth inhibition [4],outcome [5],outcome [6],outcome [7],outcome [8]
COc1ccc(O)c(-c2sc(N=C(N)N)nc2-c2ccccc2)c1,96% (active),2%,-2,101% (active),inactive,inactive,inactive,inactive
CCCCCOc1c(CCC)cc(Cc2cnc(N)nc2N)cc1CCC,-3%,58% (active),-2,94% (active),inactive,inactive,inactive,inactive
COc1cccc(CCc2ccc(O)c3c2C[C@H]2C[C@H]4[C@H](N(C)C)C(=O)C(C(N)=O)=C(O)[C@@]4(O)C(=O)C2=C3O)c1,67% (active),43%,-4,93% (active),inactive,inactive,inactive,inactive
COc1ccc2nccc([C@@H](O)CN3CCC(NCc4cc5oc(=O)[nH]c5cc4Cl)CC3)c2c1,91% (active),1%,-2,101% (active),inactive,inactive,inactive,inactive
N#Cc1ccc(N2CCN(Cc3cccc(-c4ccc(-c5nc6ccc(C(F)(F)F)cc6[nH]5)cc4)c3)CC2)nc1,81% (active),39%,-1,101% (active),inactive,inactive,inactive,inactive
COc1ccc2ncc(Cl)c([C@H](O)CN3CCC(NCc4cc5c(cn4)OCCO5)CC3)c2c1,100% (active),10%,1,100% (active),inactive,inactive,inactive,inactive
CC(C)(C)NS(=O)(=O)c1cc(C(=O)N2CCC(CCN3CCC(C(=O)c4ccc(F)cc4)CC3)(c3cccc(F)c3)CC2)c(Cl)cc1F,99% (active),-1%,4,99% (active),inactive,inactive,inactive,inactive
O=C(Nc1ccc(Cl)cc1)Nc1ccc(-c2cccc(-c3nc4ccc(F)cc4[nH]3)c2)cc1,96% (active),74% (active),-1,101% (active),inactive,inactive,inactive,inactive
COc1ccc(C2C(C(=O)OC3CCCCC3)=C(C)NC3=C2C(=O)CCC3)cc1Br (centres undefined),94% (active),7%,-7,95% (active),inactive,inactive,inactive,inactive
Cc1c(C)c2c(c(C)c1O)CCC(C)(CCC(=O)O)O2 (centres undefined),-4%,8%,0,96% (active),inactive,inactive,inactive,inactive
O=C(/C=C/c1ccc(-c2nc3cc(F)c(F)cc3[nH]2)cc1)NCc1ccc(Cl)c(Cl)c1,24%,14%,4,100% (active),inactive,inactive,inactive,inactive
COC(=O)c1ccc(CC(C)NCC(O)c2ccc(C(O)CNC(C)Cc3ccc(C(=O)OC)cc3)cc2)cc1 (centres undefined),13%,24%,1,88% (active),inactive,inactive,inactive,inactive
Cn1c(-c2ccccc2)cc2c3c(N)nc(N)nc3ccc21,30%,27%,-2,100% (active),inactive,inactive,inactive,inactive
N=C(N)c1cc(Cl)cc(NC(=O)Nc2cc(Cl)cc(C(=N)N)c2)c1,92% (active),4%,-7,92% (active),inactive,inactive,inactive,inactive
Brc1ccc(Nc2nc(NCc3ccccc3)c3ccccc3n2)cc1,99% (active),24%,-4,101% (active),inactive,inactive,inactive,inactive
CC(C)c1ccc(NC(=O)c2ccc(C(=O)NC3CCN(CC4CCCCC4)C3)cc2)cc1 (centres undefined),26%,35%,3,93% (active),inactive,inactive,inactive,inactive
Cc1sc(NC(=O)c2ccc([N+](=O)[O-])cc2Cl)c(C(N)=O)c1C,2%,2%,1,94% (active),inactive,inactive,inactive,inactive
CC(=O)CCc1ccc(OCCN(Cc2ccccc2C(F)(F)F)c2ccc(C#N)c(C(F)(F)F)c2)cc1,87% (active),14%,0,100% (active),inactive,inactive,inactive,inactive
